# This is part of a sample that, as a whole, favours compounds with a hit. Of some 83,000 tested, about 20% had one in any assay.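 Interpretation: 100, growth as untreated; towards 0, rising growth inhibition; 0, no net growth; 0 to -100, cell death. Compounds scoring below 10 were considered active.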 Unmarked numbers belong to inactive results. Active and inactive are the calls of the source.
# System: TK-10 renal
# Experiment: NCI-60 one-dose screen, 48 h (100 = growth as untreated, 0 = no growth, -100 = all killed)
# Conditions: 10 µM unless noted
row,SMILES,growth
1,O=C1C=C(OCC=C(C(F)(F)F)C(F)(F)F)c2ccccc2C1=O,53.5%
2,Cc1ccc(S(=O)(=O)N/N=C2\CC3CCC2C3)cc1 (stereo not given),122%
3,O=C(O)CS(=O)c1ccc(Cl)cc1 (stereo not given),96.1%
4,CCN(CC)CCCC(C)Nc1c(C)cnc2cc(Cl)c(C)cc12 (stereo not given),90.5%
5,Oc1ccc([S+](c2ccc(O)cc2)c2ccc(O)cc2)cc1,115%
6,CC(C)CSc1nc(-c2ccc(F)cc2)c(C#N)c(N2CCCCC2)n1,91.4%
7,CC(=O)Nc1ccc(C(=O)/C=C/c2ccc(N(C)C)cc2)cc1,95.4%
8,CCCCCN1CCN(C(CC(=O)c2ccccc2)C(=O)c2ccccc2)CC1 (stereo not given),99.9%
9,CCCCCC(=C/c1ccccc1)/C=N/N=C(N)N,72.9%
10,CC(=O)c1ccc2c(c1)c1ccccc1n2C,108%
11,CC1(C)NC(=S)NC1=O,112%
12,CC(=O)OCC(=O)[C@@]1(O)[C@H](C)C[C@H]2[C@@H]3C=C(C)C4=Cc5c(cnn5-c5ccc(F)cc5)C[C@]4(C)[C@H]3[C@@H](O)C[C@@]21C,19.7%

# System: ACHN renal
# Experiment: as above
# Conditions: 10 µM unless noted
row,SMILES,growth
1,CCC(C)CC(N)O (stereo not given),106%
2,S=C(N/N=C/c1cc(Cl)cc(Cl)c1)NC12CC3CC(CC(C3)C1)C2,4.44% (active)
3,CCCNC(=O)Oc1ccc(/C(=C(/CC)Cc2ccccc2)c2ccc(OCCN(CC)CC)cc2)cc1,90.1%
4,O=CN/N=C/c1ccc(Cl)c([N+](=O)[O-])c1,44.2%
5,CNc1ccc(Nc2ccc(S(=O)(=O)O)cc2)c2c1C(=O)c1ccccc1C2=O,98.7%
6,Cc1ccc(C(=O)NN)cc1,115%
7,CC1Cc2cc(F)ccc2-n2cccc21 (stereo not given),106%
8,O=C(Nc1ccc(Cl)c(Cl)c1)O/N=C\c1c(Cl)ccc([N+](=O)[O-])c1Cl,-59.5% (active)
9,C/C(=C\c1ccc2ccccc2c1)[N+](=O)[O-],-74.1% (active)
10,CCCCCCCCC1OC1CCCCCCCC(=O)O (stereo not given),103%
11,Cc1sc(NC(=O)c2ccc(C(C)(C)C)cc2)c(C(=O)O)c1C,38.8%
12,CN1NC(c2ccccc2)NN(C)C1=O,95.1%
13,CC(C)(C)C(=O)OCOP(=O)(OCOC(=O)C(C)(C)C)C1CC(O)N(O)C1=O (stereo not given),42.7%
14,CC(=O)OC1/C=C\CC/C=C\C1 (stereo not given),96.3%
15,O=C(/C=C\c1ccc(NCc2ccc(C(=O)O)cc2)cc1)CCl,93.3%
16,CCCCCCC(C)N(CC(C)(C)O)C(=O)c1ccc([N+](=O)[O-])cc1 (stereo not given),107%
17,COc1ccc(/C=N/c2cc(C(C)(C)C)nn2-c2ccccc2)cc1,95.7%

row,SMILES,growth
1,CNCCCNCCCCNCCCN1C(=O)c2ccc3c4c(ccc(c24)C1=O)C(=O)N(CCCNCc1ccccc1OC)C3=O,26%
2,CC(O)CN(CC(C)O)N(CC(C)O)CC(C)O (stereo not given),99%
3,COc1ccc(/C=C2\CCCC3=C2N=C2SC=NN2C3c2ccc(OC)c(OC)c2)cc1OC (stereo not given),37.4%
4,COc1ccc(CN2C(=O)/C(=C\C(=O)c3ccc(OCCN4CCCCC4)cc3)c3ccccc32)cc1,48.7%
5,CCN(CC)CCCNc1c2ccc(Cl)cc2nc2ccc(OC)cc12,1.29% (active)
6,O=C1C=C(OCC=C(C(F)(F)F)C(F)(F)F)c2ccccc2C1=O,1.45% (active)
7,Cc1ccc(S(=O)(=O)N/N=C2\CC3CCC2C3)cc1 (stereo not given),94.7%
8,O=C(O)CS(=O)c1ccc(Cl)cc1 (stereo not given),95.2%
9,CCN(CC)CCCC(C)Nc1c(C)cnc2cc(Cl)c(C)cc12 (stereo not given),94%
10,Oc1ccc([S+](c2ccc(O)cc2)c2ccc(O)cc2)cc1,106%
11,CC(C)CSc1nc(-c2ccc(F)cc2)c(C#N)c(N2CCCCC2)n1,98.8%
12,CC(=O)Nc1ccc(C(=O)/C=C/c2ccc(N(C)C)cc2)cc1,103%
13,CCCCCC(=C/c1ccccc1)/C=N/N=C(N)N,1.62% (active)
14,CC(=O)c1ccc2c(c1)c1ccccc1n2C,110%
15,CC1(C)NC(=S)NC1=O,109%
16,CC(=O)OCC(=O)[C@@]1(O)[C@H](C)C[C@H]2[C@@H]3C=C(C)C4=Cc5c(cnn5-c5ccc(F)cc5)C[C@]4(C)[C@H]3[C@@H](O)C[C@@]21C,13.5%

# System: CAKI-1 renal
# Experiment: as above
# Conditions: 10 µM unless noted
row,SMILES,growth
1,COc1cc2c(c(OC)c1OC)C(=O)CC(c1cccc(C(=O)Nc3cccc(Br)c3)c1)O2 (stereo not given),85.3%
2,CCC(C)CC(N)O (stereo not given),110%
3,S=C(N/N=C/c1cc(Cl)cc(Cl)c1)NC12CC3CC(CC(C3)C1)C2,-1.81% (active)
4,O=CN/N=C/c1ccc(Cl)c([N+](=O)[O-])c1,41.1%
5,CNc1ccc(Nc2ccc(S(=O)(=O)O)cc2)c2c1C(=O)c1ccccc1C2=O,91.9%
6,O=C(Nc1ccc(Cl)c(Cl)c1)O/N=C\c1c(Cl)ccc([N+](=O)[O-])c1Cl,7.78% (active)
7,C/C(=C\c1ccc2ccccc2c1)[N+](=O)[O-],-79.2% (active)
8,CCCCCCCCC1OC1CCCCCCCC(=O)O (stereo not given),100%
9,CN1NC(c2ccccc2)NN(C)C1=O,85.4%
10,CC(=O)OC1/C=C\CC/C=C\C1 (stereo not given),99.2%
11,O=C(/C=C\c1ccc(NCc2ccc(C(=O)O)cc2)cc1)CCl,105%
12,CCCCCCC(C)N(CC(C)(C)O)C(=O)c1ccc([N+](=O)[O-])cc1 (stereo not given),108%
13,CNCCCNCCCCNCCCN1C(=O)c2ccc3c4c(ccc(c24)C1=O)C(=O)N(CCCNCc1ccccc1OC)C3=O,28.6%
14,CC(O)CN(CC(C)O)N(CC(C)O)CC(C)O (stereo not given),98.9%
15,COc1ccc(/C=C2\CCCC3=C2N=C2SC=NN2C3c2ccc(OC)c(OC)c2)cc1OC (stereo not given),32.5%
16,CCN(CC)CCCNc1c2ccc(Cl)cc2nc2ccc(OC)cc12,4.67% (active)
17,O=C1C=C(OCC=C(C(F)(F)F)C(F)(F)F)c2ccccc2C1=O,4.75% (active)
18,Cc1ccc(S(=O)(=O)N/N=C2\CC3CCC2C3)cc1 (stereo not given),101%
19,O=C(O)CS(=O)c1ccc(Cl)cc1 (stereo not given),115%
20,CCN(CC)CCCC(C)Nc1c(C)cnc2cc(Cl)c(C)cc12 (stereo not given),80.6%
21,Oc1ccc([S+](c2ccc(O)cc2)c2ccc(O)cc2)cc1,102%
22,CC(=O)Nc1ccc(C(=O)/C=C/c2ccc(N(C)C)cc2)cc1,97%
23,CCCCCN1CCN(C(CC(=O)c2ccccc2)C(=O)c2ccccc2)CC1 (stereo not given),81.6%
24,CC(=O)c1ccc2c(c1)c1ccccc1n2C,73.5%
25,CC1(C)NC(=S)NC1=O,97.8%
